From PubChem BioAssay AID1159606 (Sanford-Burnham Center for Chemical Genomics, 2016)
Where “and” joins values, the source holds several entries; their conditions need not be identical. Identical values can stand only once. Out of some 360,000 compounds screened, about 7,300 (2%) were called active. Cut-off read from the data, not from the text of the source: active = inhibition above about 50%; inactive = the rest. Only a selection was taken, and actives are over-represented in it overall.

Assay: inhibitors of TWEAK-Fn14 signaling, primary screen, luciferase reporter cells, uHTS (AID 1159606)
Conditions: TWEAK-stimulated Fn14 reporter cells, luciferase luminescence, 8 h; at 10 µM; hits give high values

inhibition, inactive:
Cc1ccc(Cc2c(-c3ccc(Cl)cc3)nc3c4ccccc4ccn23)cc1 22%, COc1ccc(N2C(=O)CCC(C(=O)Nc3ccccn3)C2c2ccc(OC)c(OC)c2)cc1 (stereo unspecified) 2.83%, COc1cc2c(C(=O)O)c(C)n(C)c2c2ccccc12 14%, C[C@@H]1CC2=C(C(=O)OC(C)(C)O2)[C@@H](C2CC2)O1 4.57%, CC1Cc2[nH][nH]c(=O)c2C(C2CCCC2)O1 (stereo unspecified) -6.62%, COc1ccc(NC(=O)CSCc2ccc([N+](=O)[O-])cc2)cc1OC 6.35%, Cc1cccc(CN2CCN(C3CN(Cc4ccccc4)S(=O)(=O)C3)CC2)c1 (stereo unspecified) -19.1%, c1ccc2c(C[n+]3csc4ccccc43)cccc2c1 -11.1%, CC(C)Oc1ccc(S(=O)(=O)N2CCOCC2)cc1NC(=O)C1CSC2(C)CCC(=O)N12 (stereo unspecified) -10.2%, Cc1cccc(C)c1NC(=O)CN1CCN(c2ccc(F)cc2)CC1 0%, CC(=O)Nc1ccc(S(=O)(=O)N2CCC(C(=O)N[C@@H](Cc3ccccc3)C(=O)O)CC2)cc1 -3.83%, CCCN(CC(=O)Nc1ccc(OC)c(OC)c1)CC(=O)Nc1ccc(F)c(F)c1F -5.89%, NC(=O)COC(=O)c1sc2cc(F)ccc2c1Cl -16.4%, CCC1NC(=O)c2cccnc2-n2c1nc1ccc(C)cc1c2=O (stereo unspecified) -40.1%, CN1c2ccc([N+](=O)[O-])cc2C(C)(C)C12C=Cc1cc(C(=O)O)ccc1O2 (stereo unspecified) 0.62%, CCc1ccc(Oc2coc3cc(OC(=O)c4cc5ccccc5oc4=O)ccc3c2=O)cc1 -16.7%, Cc1c(NC(=O)c2cc(-c3ccc(Br)cc3)on2)c(=O)n(-c2ccccc2)n1C 10.9%, COc1ccc(NC(=O)CN(C)C(=O)Cc2coc3cc(C)c(C)cc23)cc1 -4.06%, CCN(CC)CCOc1ccc2c(c1)C(=NNC(=O)c1ccccn1)c1cc(OCCN(CC)CC)ccc1-2 -85.7%, COc1cccc(C(=O)N/N=C(\C)c2cccc(NC(=O)c3ccc(F)cc3)c2)c1OC -20%, O=C1C2CCCN2C(=O)N1CCCCN1CCN(c2cccc(C(F)(F)F)c2)CC1 (stereo unspecified) -4.34%, COC(=O)[C@H]1[C@H]2C[C@H]3c4[nH]c5ccccc5c4CCN3C[C@@H]2CC[C@@H]1O 27.2% and 5.66%, COc1cc(NC(=O)COC(=O)CSc2ccc3ccccc3c2)c(C)cc1[N+](=O)[O-] 2.69%, O=C(/C=C/[C@H]1O[C@@H](n2cnc3c(NC(=O)c4ccccc4)ncnc32)[C@H](O)[C@@H]1O)NCc1ccccc1 -7.74%, CC(C)C(NC(=O)C1CCC(C(C)(C)C)CC1)C(=O)NCCCN1CCCCC1 (stereo unspecified) -11.2%, CC(OC(=O)CNC(=O)c1ccc(Cl)c([N+](=O)[O-])c1)C(=O)NCc1ccco1 (stereo unspecified) -16.1%, Cc1ccc(C)c(NC(CC(=O)c2ccccc2)C(=O)OCC(=O)c2cccs2)c1 (stereo unspecified) -31.8%, O=[N+]([O-])c1cc2ccccc2nc1-c1ccccc1 -7.41%, CCCNS(=O)(=O)c1ccc(CCC(=O)NCc2cccnc2)cc1 6.9%, CCc1nc2ccc(C(=O)Nc3cccc(OC)c3)cn2c1N(CCC(C)C)CCN(C)C 15.5%, O=C(c1ccc(C(F)(F)F)cc1)N1CCC(=O)N([C@H](COCc2ccccc2)Cc2ccccc2)CC1 13.8%, COc1cc(OC)cc(C2=Cc3ccccc3C(CC(=O)c3ccco3)N2c2ccc(-c3cnc(OC)nc3)cc2)c1 (stereo unspecified) 16.7%, O=C(CN1CCN(S(=O)(=O)c2ccc(F)cc2)CC1)NC1CC1 0.09%, COC(c1ccccc1)(c1ccccc1)C(Oc1nc(C)cc(C)n1)C(=O)O (stereo unspecified) 1.41%, CN(C)C1CN(Cc2cn(Cc3ccccc3)nn2)S(=O)(=O)C1 (stereo unspecified) 7.88%, N#CCCN(C(=S)Nc1ccc(Cl)c(Cl)c1)C1CCCCC1 7.89%, Cc1ccccc1OCC(=O)NNC(=O)c1cc(S(=O)(=O)N(C)C)ccc1N1CCCC1 -9.51%, O=C(CSc1ncnc2scc(-c3ccccc3)c12)NCc1ccc2c(c1)OCO2 27.4%, CN(C)c1nc(=Nc2cccc(Cl)c2)ss1 5.73%, Brc1ccc(-c2noc(-c3ccccc3)n2)o1 -28%, N/C(=N\OC(=O)Nc1ccccc1)c1ccno1 -22.1%, CC(=O)Oc1ccc(Cn2c(C)c(C(=O)NCc3ccc(C#N)cc3)sc2=O)cc1 -2.94%, CCOC(=O)N1C(=O)C[C@](Sc2ccc(C)cc2)(C(=O)OC)[C@H]1c1ccccc1 14.7%, COC(=O)c1cc(NC(=O)Cc2ccccc2[N+](=O)[O-])ccc1Cl -1.56%, O=C(Nc1cccc(-c2nnc(-c3ccccc3)o2)c1)C1CCCO1 (stereo unspecified) 10.7%

inhibition, active:
O=C(CC(O)(C(F)(F)F)C(F)(F)F)Nc1ccc(Cl)c(Cl)c1 56.3%, C=CCSc1nsc(NC(=O)Nc2cccc(C(C)=O)c2)n1 91%, Nc1nnc(SCC(=O)Nc2ccc3nc(SCC(=O)Nc4ccccc4)sc3c2)s1 86.4%, Cc1nn(-c2ccccc2)c(Cl)c1/C=C/C(=O)c1ccc(O)cc1 57.3%, O=C(CN1C(=O)c2ccccc2S1(=O)=O)N1CCc2ccccc21 103%, OC(CN=c1sc2ccccc2n1CC(O)COc1ccccc1)COc1ccccc1 (stereo unspecified) 70.7%, O=C(O)Cc1csc(NC(=O)CSc2nnnn2-c2ccc(O)cc2)n1 58.4%, CC(=O)c1c(C)[nH]c(C(=O)OCC(=O)Nc2sc3c(c2C#N)CCCC3)c1C 64.3%, O=C(O)c1ccc(N/N=C/c2ccc3ncccc3c2)cc1 95.2%, COc1cccc2cc(C(N)=O)/c(=N\NC(=O)c3ccccc3)oc12 91.4%, O=[N+]([O-])c1ccc(O)c(/C=N/Nc2ccccc2[N+](=O)[O-])c1 71.5%
